For four compounds, composite z-score and z-score results are on record in PubChem BioAssay.

Calls of active or inactive are those of the source. Unless noted, how the calls were made is not given here.

In assay [1] the test system is Wnt5a (protein binding on small-molecule microarray). The experiment in a line: Wnt5a binders on small-molecule microarray, primary screen, biophysical, 635/667 nm fluorescence (AID 1142).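 Further: fluorescence read at 667 nm with signal to noise per printed feature.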 The conditions noted are these: 635 nm fluorescence, higher = more signal.
Assay [2] in a line: cell viability in Huh7 cells, primary screen, cytotoxicity control for HCV replication inhibitor project, CellTiter-Glo luminescence, basal, 48 h (AID 1143).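 Further: Huh7 hepatoma cells carrying a hepatitis C replication reporter with no stimulus; test concentration not given here.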 The conditions noted are these: Huh7 HCV replicon, higher = more signal, called active from +8 up or from −8 down. Background: Cellular ATP, detected with luciferase, serves as a proxy for viable cell number.
A short description of assay [3]: P. aeruginosa biofilm formation inhibitors, primary screen, PAO1 strain, BacTiter-Glo luminescence, LB-PBS (AID 1144). The conditions noted are these: 12 h, higher = more signal.
Assay [4] in a line: CREB reporter modulators without forskolin, primary screen, cell-based, PC12, CRE-LacZ reporter, unstimulated (AID 1145). The conditions noted are these: no forskolin, luminescence, 4.5 h, higher = more signal, called active from +8 up or from −8 down.
Assay [5] in a line: CREB reporter modulators under forskolin, primary screen, cell-based, PC12, CRE-LacZ reporter, forskolin-stimulated (AID 1146).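 Further: PC12 cells with 6xCRE LacZ reporter stimulated by forskolin 10 µM; beta-galactosidase reporter signal reflecting CREB driven transcription.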 The conditions noted are these: luminescence, 4.5 h, higher = more signal, called active from +8 up or from −8 down.
Assay [6] has as its target Streptavidin (Streptomyces avidinii) (UniProt P22629). Kind of assay: streptavidin binders on small-molecule microarray, primary screen, artefact control for SMM compound annotation, biophysical, 635/667 nm fluorescence (AID 1147).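 Further: signal reflects streptavidin binding to arrayed compounds as a control protein.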 The conditions noted are these: streptavidin binding, higher = more signal.
Assay [7] can be described thus: small-molecule binders of probe aInhba, primary screen, biochemical, small-molecule microarray, 635/667 nm fluorescence (AID 1148).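 Further: score merges 667nm spot fluorescence with signal-to-noise for antibody binding to printed compounds.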 Conditions: higher = more signal.
For assay [8], the target named is Torsin-1A (Homo sapiens) (UniProt O14656). Kind of assay: torsin A binders from cell lysate, primary screen, small-molecule microarray, wild-type, 635/667 nm (AID 1149). The conditions noted are these: COS7 hTOR1A-WT lysate, 635 nm fluorescence, higher = more signal.
For assay [9] the target is unchanged. Kind of assay: small-molecule binders of mutant TOR1A in lysate, primary screen, cell lysate, small-molecule microarray, COS7 lysate, 635/667 nm fluorescence (AID 1150).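 Further: score pools 667 nm emission and signal to noise measuring lysate protein binding.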 Conditions: COS7 hTOR1A mutant lysate, 635 nm fluorescence, higher = more signal.
Assay [10] deals with Sonic hedgehog protein (Shh). The experiment in a line: small-molecule binders of Shh protein, primary screen, biochemical, small-molecule microarray, 635/667 nm fluorescence (AID 1151).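 Further: Shh protein binding to compounds spotted on small-molecule microarray slides; score combines spot fluorescence intensity with signal-to-noise across triplicate slides.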 The conditions noted are these: small-molecule microarray binding, 635 nm fluorescence; higher = more signal.
Assay [11] is described as follows: E. coli DRC41 culture turbidity changes, primary screen, E. coli filamentation inducer project, strain DRC41, OD650, 48 h (AID 1152).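 Further: E. coli MC1000 strain DRC41 lacking acrAB efflux pump and sulA.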 Conditions: E. coli DRC41 (acrAB sulA), higher = more signal, called active from +8 up or from −8 down.
A short description of assay [12]: small-molecule binders of probe aLefty1, primary screen, biochemical, small-molecule microarray, 635/667 nm fluorescence (AID 1153).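 Further: score merges spot fluorescence with signal-to-noise ratio from the scanned slide images.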 Conditions: higher = more signal.
A short description of assay [13]: PSAC antagonists in infected red cells, primary screen, cell-based, P. falciparum Indochina, OD700, 1 h (AID 1154). Conditions: P. falciparum Indochina infected RBC osmotic lysis, higher = more signal, called active from +8 up or from −8 down.
Assay [14] is described as follows: PSAC antagonists in infected red cells, primary screen, cell-based, P. falciparum Indochina, OD700, 2 h (AID 1155).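 Further: lysis reports solute entry through the parasite surface anion channel PSAC; channel blockers reduce lysis of infected cells.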 The conditions noted are these: P. falciparum Indochina infected erythrocytes, osmotic lysis OD700; higher = more signal, called active from +8 up or from −8 down.
Assay [15] in a line: osmotic lysis modulators in infected erythrocytes, primary screen, PSAC antagonist project, cell-based, P. falciparum Indochina, OD700, 3 h (AID 1156). Conditions: higher = more signal, called active from +8 up or from −8 down.
Assay [16] can be described thus: PSAC antagonists in infected red cells, primary screen, cell-based, P. falciparum Indochina, OD700, 18 h (AID 1157). The conditions noted are these: P. falciparum Indochina infected erythrocytes, osmotic lysis OD700, 18 h; higher = more signal, called active from +8 up or from −8 down.
The nature of assay [17]: modulators of S6 phosphorylation in cells, primary screen, cell-based, A549, cytoblot, luminescence, serum-stimulated (AID 1158).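 Further: serum-stimulated A549 lung adenocarcinoma cells; signal is phosphorylated S6 detected by cytoblot immunostaining with HRP secondary.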 Conditions: A549 phospho-S6 cytoblot, 5 h, higher = more signal.
Assay [18] concerns the target NADPH oxidase 2 (Homo sapiens) (UniProt P04839). The experiment in a line: NOX2-dependent H2O2 signal modulators, primary screen, NOX inhibitor project, cell-based, HEK293-NOX2, PMA-stimulated, Amplex Red fluorescence (AID 1159). Further: test concentration not given here. Conditions: 45 min, higher = more signal, called active from +8 up or from −8 down.
For assay [19], the target named is NADPH oxidase 4 (Homo sapiens) (UniProt Q9NPH5). Kind of assay: NOX4-dependent H2O2 signal modulators, primary screen, NOX inhibitor project, cell-based, HEK293-NOX4, tetracycline-induced, Amplex Red fluorescence (AID 1160). The conditions noted are these: 45 min, higher = more signal, called active from +8 up or from −8 down.
Assay [20] addresses NADPH oxidase 5 (Homo sapiens) (UniProt Q96PH1). Kind of assay: NOX5-dependent H2O2 signal modulators, primary screen, NOX inhibitor project, cell-based, HEK293-NOX5, Amplex Red fluorescence (AID 1161). Conditions: HEK293-NOX5, ionomycin, 45 min, higher = more signal.

Chain of Streptavidin (Streptomyces avidinii) (P22629 whole entry, looked up): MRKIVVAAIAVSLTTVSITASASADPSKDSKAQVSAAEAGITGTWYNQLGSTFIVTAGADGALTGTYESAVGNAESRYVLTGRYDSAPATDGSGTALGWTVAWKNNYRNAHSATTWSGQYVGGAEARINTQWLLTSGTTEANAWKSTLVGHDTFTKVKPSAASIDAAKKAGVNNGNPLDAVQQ
Chain of NADPH oxidase 4 (Homo sapiens) (Q9NPH5 whole entry, looked up): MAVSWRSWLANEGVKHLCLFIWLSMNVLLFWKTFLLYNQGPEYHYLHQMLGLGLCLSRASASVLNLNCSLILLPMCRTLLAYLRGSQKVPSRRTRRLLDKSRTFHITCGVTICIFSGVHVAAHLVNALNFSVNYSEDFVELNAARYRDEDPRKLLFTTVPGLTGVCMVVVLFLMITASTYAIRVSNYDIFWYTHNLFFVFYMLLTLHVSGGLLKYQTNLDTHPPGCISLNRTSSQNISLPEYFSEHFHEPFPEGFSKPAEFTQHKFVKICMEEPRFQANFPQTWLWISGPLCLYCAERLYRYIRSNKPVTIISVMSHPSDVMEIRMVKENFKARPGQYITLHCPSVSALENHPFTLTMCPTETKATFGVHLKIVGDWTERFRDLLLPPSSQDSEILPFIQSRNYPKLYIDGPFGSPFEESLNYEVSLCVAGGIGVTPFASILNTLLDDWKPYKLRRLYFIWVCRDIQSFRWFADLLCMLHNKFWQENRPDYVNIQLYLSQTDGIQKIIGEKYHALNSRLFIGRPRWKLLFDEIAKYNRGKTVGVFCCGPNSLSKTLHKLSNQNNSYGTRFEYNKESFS
Chain of NADPH oxidase 5 (Homo sapiens) (Q96PH1 whole entry, looked up): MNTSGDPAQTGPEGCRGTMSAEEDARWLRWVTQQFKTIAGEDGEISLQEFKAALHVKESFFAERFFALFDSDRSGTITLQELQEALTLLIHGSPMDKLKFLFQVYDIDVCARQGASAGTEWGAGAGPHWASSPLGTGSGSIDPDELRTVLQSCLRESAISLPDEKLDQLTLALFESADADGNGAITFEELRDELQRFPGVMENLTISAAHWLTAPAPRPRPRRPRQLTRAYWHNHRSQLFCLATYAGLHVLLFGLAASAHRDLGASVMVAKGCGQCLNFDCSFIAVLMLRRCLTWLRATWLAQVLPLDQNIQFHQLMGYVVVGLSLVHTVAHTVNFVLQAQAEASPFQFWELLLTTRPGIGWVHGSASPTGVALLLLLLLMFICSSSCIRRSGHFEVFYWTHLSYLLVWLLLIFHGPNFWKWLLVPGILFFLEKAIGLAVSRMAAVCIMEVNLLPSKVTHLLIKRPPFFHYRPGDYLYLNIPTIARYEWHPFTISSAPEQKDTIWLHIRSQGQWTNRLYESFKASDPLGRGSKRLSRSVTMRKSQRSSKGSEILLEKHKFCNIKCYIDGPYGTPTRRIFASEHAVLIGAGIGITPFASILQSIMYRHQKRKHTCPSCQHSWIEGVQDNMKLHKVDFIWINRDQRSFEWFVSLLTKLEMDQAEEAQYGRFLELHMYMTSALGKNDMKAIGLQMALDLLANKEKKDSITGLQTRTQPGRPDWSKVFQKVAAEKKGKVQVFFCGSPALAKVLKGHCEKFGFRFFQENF
Chain of Torsin-1A (Homo sapiens) (O14656 whole entry, looked up): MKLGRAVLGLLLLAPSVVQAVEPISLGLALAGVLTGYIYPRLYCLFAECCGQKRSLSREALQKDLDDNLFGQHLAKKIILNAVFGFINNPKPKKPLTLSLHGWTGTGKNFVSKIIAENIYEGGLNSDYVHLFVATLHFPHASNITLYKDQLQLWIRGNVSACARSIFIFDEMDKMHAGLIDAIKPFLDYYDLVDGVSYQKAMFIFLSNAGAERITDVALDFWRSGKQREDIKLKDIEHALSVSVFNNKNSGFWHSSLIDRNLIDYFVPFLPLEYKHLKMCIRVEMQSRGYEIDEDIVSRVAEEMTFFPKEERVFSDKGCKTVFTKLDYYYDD
Chain of NADPH oxidase 2 (Homo sapiens) (P04839 whole entry, looked up): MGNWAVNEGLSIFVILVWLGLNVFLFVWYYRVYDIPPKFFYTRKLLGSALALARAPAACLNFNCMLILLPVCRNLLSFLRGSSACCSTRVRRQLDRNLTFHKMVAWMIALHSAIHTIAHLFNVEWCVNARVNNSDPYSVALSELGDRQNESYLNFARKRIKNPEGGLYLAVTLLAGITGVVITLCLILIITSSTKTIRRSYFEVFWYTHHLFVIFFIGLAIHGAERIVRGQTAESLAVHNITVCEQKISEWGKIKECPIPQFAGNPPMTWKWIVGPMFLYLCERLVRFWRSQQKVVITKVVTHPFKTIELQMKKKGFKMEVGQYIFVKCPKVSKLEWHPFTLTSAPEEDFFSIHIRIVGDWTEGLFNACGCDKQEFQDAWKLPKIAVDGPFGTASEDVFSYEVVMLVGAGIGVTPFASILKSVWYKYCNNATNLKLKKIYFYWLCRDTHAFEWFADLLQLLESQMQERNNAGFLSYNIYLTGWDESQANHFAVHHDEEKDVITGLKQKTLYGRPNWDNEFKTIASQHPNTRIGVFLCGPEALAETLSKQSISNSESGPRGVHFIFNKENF

Take `CO[C@@H]1COC(=O)CC=C[C@@H](C)COC(=O)[C@H](COCc2ccccc2)NC(=O)CC=C[C@H]1C`: the composite z-score in assay [1] is -0.146; in assay [6], -0.214; in assay [7], -0.128; with Torsin-1A (Homo sapiens) [8], 2.33; with Torsin-1A (Homo sapiens) [9] it was 2.51; in assay [10], 1.77. Besides, in assay [12], the composite z-score was -0.363. For the same compound, the z-score is 0.185 (inactive) in assay [2]; 0.324 (inactive) in assay [3]; 0.605 (inactive) in [4]; -0.201 (inactive) in [5]; -0.0825 (inactive) in assay [11]; 0.391 (inactive) in assay [13]. Besides, the z-score in assay [14] was 0.331 (inactive); in assay [15] it was 0.195 (inactive); in [16], 0.403 (inactive); in assay [17], -0.186; in assay [18], 0.978 (inactive); in assay [19] it was -1.24 (inactive). Further, in assay [20], the z-score was 0.941.
As to `CC[C@@H](c1ccccc1)n1c(=O)n2n(c1=O)[C@H]1[C@H](O)[C@@H]3O[C@@H]3C(=NOCC(C)C)[C@H]1CC2`, the composite z-score is -0.11 in assay [1]; -0.36 in assay [6]; -0.0405 in assay [7]; -0.132 with Torsin-1A (Homo sapiens) [8]; -0.115 in the assay with Torsin-1A (Homo sapiens) [9]; 0.636 in assay [10]. The composite z-score in assay [12] was -0.0508. The z-score was 0.529 (inactive) in assay [2]; 0.51 (inactive) in assay [3]; 0.786 (inactive) in assay [4]; 0.671 (inactive) in [5]; -1.11 (inactive) in assay [11]; -0.0462 (inactive) in assay [13]. The z-score in assay [14] was -0.155 (inactive); in assay [15], 0.282 (inactive); in assay [16] it was -0.0656 (inactive); in [17], 0.123; in assay [18] it was 1.72 (inactive); in [19], 0.386 (inactive). In addition, the z-score in assay [20] worked out at 0.371.
On to `CCN1C(=O)[C@H]2[C@H]3[C@H](O)[C@H](O)CC(=NOCC=C(C)CCC=C(C)C)[C@H]3CC[C@H]2C1=O`, for which the composite z-score was 0.249 in [1]; -0.298 in [6]; -0.0471 in assay [7]; 0.896 in the assay with Torsin-1A (Homo sapiens) [8]; 0.43 with Torsin-1A (Homo sapiens) [9]; 1.77 in [10]. This compound returned a composite z-score in assay [12] of -0.0518. Also, the z-score in assay [2] is -0.327 (inactive); in assay [3], -0.805 (inactive); in assay [4], -0.0223 (inactive); in [5], -0.323 (inactive); in assay [11] it was 0.376 (inactive); in assay [13], 0.955 (inactive). In addition, the z-score was -0.506 (inactive) in [14]; -0.527 (inactive) in [15]; -0.163 (inactive) in assay [16]; -0.0053 in assay [17]; -0.516 (inactive) in [18]; 0.301 (inactive) in assay [19]. For the same compound, the z-score in assay [20] is -1.52.
With `CCOC(=O)CCN1C(=O)[C@H]2[C@H]3[C@H](O)[C@H](O)CC(=NOC[C@@H](O)COCc4ccco4)[C@H]3CC[C@H]2C1=O`, the composite z-score in [1] was -0.0068; in [6], 0.0794; in assay [7], -0.0627; in the assay with Torsin-1A (Homo sapiens) [8], 0.291; with Torsin-1A (Homo sapiens) [9] it was 0.18; in [10], 0.856. This compound also registered a composite z-score in [12] of -0.101. The z-score was -4.31 (inactive) in assay [2]; -0.284 (inactive) in assay [3]; 1.41 (inactive) in assay [4]; 0.749 (inactive) in assay [5]; -0.923 (inactive) in assay [11]; 0.73 (inactive) in assay [13]. Besides, the z-score in [14] was -1.31 (inactive); in assay [15] it was 0.318 (inactive); in [16], -2.76 (inactive); in assay [17], 0.141; in assay [18], -0.343 (inactive); in assay [19] it was 0.0781 (inactive). Moreover, the z-score in assay [20] was -0.498.
